The text below walks through data of ChEMBL document CHEMBL1157539, “Thousands of chemical starting points for antimalarial lead identification” (Nature, 2010).

The test relates to Plasmodium falciparum. The experiment in a line: GSK_TCMDC: Inhibition of Plasmodium falciparum 3D7 in whole red blood cells, using parasite LDH activity as an index of growth. Test compounds present at 2uM. The test is classed as functional.
On to `CSc1cccc(NC(=O)c2cc3ccccc3oc2=O)c1`, for which the Inhibition is recorded as 92%.
The value for `COc1cc(CNCCC(C)C)ccc1OCc1cccc(COc2ccc(CNCCC(C)C)cc2OC)c1.Cl` was 99%; that for `Cc1ccoc1C(=O)Nc1cccc(-c2cccc(-c3nc4ccccc4[nH]3)c2)c1` was 85%; that for `CC1CN(S(=O)(=O)c2ccc(NC(=O)c3cc(-c4ccccc4O)n[nH]3)cc2)CC(C)O1` (stereo not given) was 97%.
The molecule `COc1cccc(Nc2c(C(N)=O)cnc3ccc(-c4ccccc4)cc23)c1` showed an Inhibition of 98%.
With `CCCC(=O)c1cnc2cc(O)ccc2c1Nc1ccccc1C`, the Inhibition is reported as 99%.
`CNC(=O)c1ccccc1Nc1nc(Nc2cccnc2)ncc1C.Cl` gave an Inhibition of 93%.
The figure for `NC(=O)c1ccccc1OCC(=O)Nc1ccc(-c2cccc(-c3nc4cc(C(F)(F)F)ccc4[nH]3)c2)cc1` is 100%; for `CC(c1cccc(Nc2nccc(-c3c(-c4cccc(NC(=O)c5c(F)cccc5F)c4)nn4ccccc34)n2)c1)S(C)(=O)=O` (stereo not given) it is 98%; for `Cc1ccc(Cn2ncc(NC3CCNCC3)c(Cl)c2=O)cc1NC(=O)Nc1ccc(-c2ccccc2)cc1.O=C(O)C(F)(F)F` it is 99%.
`CCCCCCOc1ccc(C(=O)NCCCC2CCN(CCCCCNC(=O)C=Cc3ccc(Cl)c(Cl)c3)CC2)cc1` came in with an Inhibition of 94%.
The molecule `O=S(=O)(Nc1ccc(CCN2CCCCC2CCN2CCCC2)cc1)c1cccc2cccnc12` (stereo not given) registered an Inhibition of 100%.
In turn, `Cc1ccc(NC(=O)c2cccc(N3CCN(c4ccncc4)CC3)c2)cc1F.O=C(O)C(F)(F)F` yielded an Inhibition of 100%.
The figure for `COc1cccc(CNC(=O)c2cccc(-c3cccc(CN4CCC(N5CCCC5)CC4)c3)n2)c1.O=C(O)C(F)(F)F` is 100%; for `CCCCc1ccc(NC(=O)Nc2cccc(CCNCc3ccccc3)c2)cc1.O=C(O)C(F)(F)F` it is 94%.
The figure for `CCCCCCP(=O)(COc1ccc(CCN(CC(O)COc2cccc3[nH]c(C(N)=O)cc23)CC(O)COc2cccc3[nH]c(C(N)=O)cc23)cc1)OCCCC` (stereo not given) is 99%; for `CCC(NCc1ccc(-c2cncc(C(=O)NCC(C)C)c2)cc1)c1ccccc1.O=C(O)C(F)(F)F` (stereo not given) it is 86%; for `CN(C)CCNCc1ccc(-c2ccc(-c3nc4ccccc4[nH]3)s2)cc1.O=C(O)C(F)(F)F` it is 100%.
`Clc1ccc(Nc2nc3ccc(Cl)cc3nc2Nc2ccc(Cl)cc2)cc1` showed an Inhibition of 99%.
Regarding `CCCOc1cccc(C(=O)N[C@@H](Cc2ccccc2)[C@H](O)CNCc2cccc(OC)c2)c1`, the Inhibition came to 100%.
For `CCCCNCc1ccc(-c2nc(CN(CCCn3ccnc3)C(=O)NC3CC3c3ccccc3)cs2)cc1.O=C(O)C(F)(F)F` (stereo not given), the Inhibition was 100%.
Turning to `O=C(Nc1cc(F)cc(F)c1)N1CCOC(CCN2CCC(c3ccccc3)CC2)(c2ccc(Cl)c(Cl)c2)C1` (stereo not given), the Inhibition was 91%.
The figure for `COc1ccc(C2=[N+]([O-])c3ccccc3C2=O)cc1` is 93%; for `COc1cc(CNCCCCCCNCc2cc(OC)c3ccccc3c2OC)c(OC)c2ccccc12.CS(=O)(=O)O` it is 100%.
`COc1cc(NC(=O)c2sc(-c3ccc(Cl)cc3)cc2NC(=O)c2ccncc2)ccc1OCCN1CCCC1` yielded an Inhibition of 100%.
Consider `O=C(CC(c1ccccc1)c1ccccc1O)N1CCOCC1` (stereo not given), for which the Inhibition is 84%.
In the case of `Cl.O=C(Nc1ccccc1)c1cccc(Nc2nccc(Nc3ccc(Oc4ccccc4)cc3)n2)c1`, the Inhibition is 98%.
The value for `CN(C)c1ccc(C=CC(=O)NC(=O)c2ccccc2O)cc1` was 92%; that for `Cc1ccn2cc(-c3ccc(NC(=O)c4ccc(Br)o4)cc3)nc2c1` was 98%.
`COc1ccc2nccc([C@@H](O)CN3CCC(NCc4ccc5c(c4)NC(=O)CO5)CC3)c2c1.Cl` displayed an Inhibition of 99%.
The value for `CC(C)(CNC(=O)[C@H]1CCCN1)c1nc(-c2ccc(Cl)c(O)c2)c(-c2ccncc2)[nH]1.Cl` was 86%; that for `Nc1c2c(nc3ccc(C(=O)Nc4ccccc4)cc13)CCCC2` was 100%.
As to `Cc1cccc(Nc2nc(N)c3ccccc3n2)c1.Cl`, the Inhibition was 99%.
The molecule `Cc1cc(CN2CCC(Nc3ncc(-c4ccsc4)c4nc(C(F)(F)F)ccc34)CC2)no1.Cl` gave an Inhibition of 81%.
For the molecule `CCN(CC)CCCCNc1cc(-c2[nH]c(C(C)(C)C)nc2-c2ccc3cc(OC)ccc3c2)ccn1.O=C(O)C(F)(F)F`, the Inhibition was 85%.
The figure for `Fc1cccc(-c2ccc3c(c2)CC(NCc2c[nH]c4cnccc24)C3)c1` (stereo not given) is 100%.
The value for `CC(C)(C)OC(=O)C1CCCN(Cc2ccc(-c3cccc(-c4nc5ccccc5[nH]4)c3)cc2)C1.O=C(O)C(F)(F)F` (stereo not given) was 93%.
In turn, `O=C(Cc1cccc2ccccc12)N1CCc2cc3nccc(N4CCN5CCC[C@H]5C4)c3cc21` showed an Inhibition of 100%.
The molecule `COc1cc2nc(N3CCC(CNC(=O)/C=C/c4ccccc4F)CC3)nc(N)c2cc1OC.Cl` displayed an Inhibition of 100%.
Turning to `COc1ccc2nccc([C@@H](O)CN3CCC(NCc4ccc5c(c4)N(C)C(=O)CO5)CC3)c2c1.O=C(O)C(=O)O`, the Inhibition is 100%.

The Inhibition is how much of the control response was suppressed. High values mean a response far below the control, low ones a response near the control.
